Source: the supplement of paper PMC6555819

Legend:
Assay in all cases: PBM binding z-score (relative to random genomic background probes); higher = stronger binding; sequences stand for … in GC…GCGATTGACAGCGTAGAATGAAGG
[1] = test system: PPARg:RXRa DBDmut IVT, anti-RXR (DBD mutation: RXRa K156A/R161A, NR concentration 270 nM, RXRa partner concentration 90 nM)
In short: (§1)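 Probes were double-stranded and carried 34-nt variable regions with direct-repeat seeds, single-nucleotide variants, half-site ablations and random human genomic background sequences, printed on custom Agilent 4×180K protein-binding microarrays. Arrays were incubated 1 h with ligand-free nuclear receptor dimers in PBS pH 7.4, 2% milk, 0.02% Triton X-100, 1 mM DTT, 0.2 mg/mL BSA and 0.4 mg/ml salmon testes DNA. Antibodies against each partner (one per run) detected binding, and scanned fluorescence was regression-normalized. Binding z-scores use the random background probes as reference.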

[2] = test system: PPARg:RXRa IVT, anti-PPARg (NR concentration 270 nM, RXRa partner concentration 90 nM)
In short: as §1

[3] = test system: PPARg DBDmut IVT, anti-PPARg (DBD mutation: PPARg1 K132A/R137A, NR concentration 270 nM)
In short: as §1

[4] = test system: PPARg homodimer (NR concentration 180 nM)
In short: as §1

[5] = test system: PXR:RXRa (NR concentration 270 nM, RXRa partner concentration 90 nM)
In short: as §1

[6] = test system: PXR homodimer (NR concentration 270 nM)
In short: as §1

[7] = test system: RARa:RXR (NR concentration 270 nM, RXRa partner concentration 90 nM)
In short: as §1

[8] = test system: RARa homodimer (NR concentration 270 nM)
In short: as §1

[9] = test system: RARb:RXRa (NR concentration 270 nM, RXRa partner concentration 90 nM)
In short: as §1

[10] = test system: RARb homodimer (NR concentration 270 nM)
In short: as §1

[11] = test system: RARg:RXRa (NR concentration 270 nM, RXRa partner concentration 90 nM)
In short: as §1

[12] = test system: RARg homodimer (NR concentration 270 nM)
In short: as §1

[13] = test system: RXRa DBDmut IVT, anti-RXR (DBD mutation: RXRa K156A/R161A, NR concentration 90 nM)
In short: as §1

[14] = test system: RXRa homodimer (NR concentration 180 nM)
In short: as §1

[15] = test system: THRa:RXRa (NR concentration 90 nM, RXRa partner concentration 90 nM)
In short: as §1

[16] = test system: THRa homodimer (NR concentration 90 nM)
In short: as §1

[17] = test system: VDR homodimer (NR concentration 270 nM)
In short: as §1

| Sequence | PBM binding z-score [1] | PBM binding z-score [2] | PBM binding z-score [3] | PBM binding z-score [4] | PBM binding z-score [5] | PBM binding z-score [6] | PBM binding z-score [7] | PBM binding z-score [8] | PBM binding z-score [9] | PBM binding z-score [10] | PBM binding z-score [11] | PBM binding z-score [12] | PBM binding z-score [13] | PBM binding z-score [14] | PBM binding z-score [15] | PBM binding z-score [16] | PBM binding z-score [17] |
| --- | --- | --- | --- | --- | --- | --- | --- | --- | --- | --- | --- | --- | --- | --- | --- | --- | --- |
| CGAACTAGGTCAAAGGACAGTGGAAGGCGACGTA | 8.19 | 8.49 | 1.31 | 1.21 | 0.947 | -0.227 | 1.74 | 0.262 | 3.93 | 3.07 | 3.62 | 4.31 | 1.4 | 2.94 | 2.5 | 0.274 | 0.241 |
| CGAACTAGGTGACCAGGACAGTGAAGAGGTTGGA | 7.15 | 7 | -0.325 | -0.217 | -0.13 | -0.15 | 0.228 | -0.394 | 0.744 | 1.03 | 0.633 | 0.705 | -0.229 | 0.65 | 1.36 | 0.885 | -0.155 |
| CGAACTAGGTCACCAGGACAGTGATGAGGTTGGA | 7.98 | 8.61 | 0.614 | 2.34 | 1.5 | 0.423 | 2.69 | 0.546 | 4.16 | 3.53 | 4.4 | 5.41 | 1.28 | 3.45 | 3.42 | 2.08 | 1.13 |
| CGAACTAGGTCAAAGGACAGCGAAAGGCGACGTA | 8.31 | 8.46 | 0.805 | 1.59 | 1.22 | -0.642 | 2.66 | 0.165 | 3.93 | 3.05 | 4.13 | 4.72 | 1.85 | 3.19 | 2.46 | 0.406 | 0.311 |
| CGAACTAGGTCAAAGGATAGTGAAAGGCGACGTA | 8.11 | 8.26 | 0.867 | 1.36 | 1 | -0.152 | 1.9 | 0.167 | 3.62 | 2.35 | 3.47 | 4.16 | 1.28 | 2.85 | 2.22 | 0.17 | 0.124 |
| ATATGTCGGTTAGGGTCATTCAGAAAGTAGGGAA | 2.03 | 3.18 | 2.25 | 3.91 | 4.88 | 2.06 | 5.07 | 1.86 | 3.32 | 3.22 | 3.91 | 3.09 | 2.46 | 4.81 | 4.36 | 3.4 | 4.14 |
| ATATGTAGGTTAGGGTCATGCAGAAAGTAGGGAA | 6.6 | 6.52 | 2.44 | 2.6 | 4.26 | 1.01 | 5.05 | 1.83 | 3.66 | 3.55 | 4.44 | 3.61 | 2.02 | 5.67 | 4.25 | 3.53 | 2.78 |
| CGACCTAGGTCAAAGGACAGTGAAAGGCGACGTA | 3.69 | 4 | -0.949 | 1.74 | 1.42 | -0.567 | 2.9 | -0.132 | 4.05 | 3.13 | 4.74 | 5.05 | 1.69 | 4 | 2.86 | 0.639 | 0.41 |
| CGAACTAGGTCAAAGGGCAGTGAAAGGCGACGTA | 8.19 | 8.52 | 0.155 | 2.2 | 2.96 | -0.191 | 4.78 | -0.269 | 4.31 | 3.46 | 5.34 | 4.91 | 1.65 | 5.31 | 3.11 | 0.218 | 0.354 |
| ATATGTAGGTTAGGGTCTTTCAGAAAGTAGGGAA | 6.29 | 6.62 | 2.64 | 2.25 | 0.93 | 1.06 | 1.2 | 1.44 | 0.945 | 0.963 | 0.711 | 0.651 | 0.741 | 0.743 | 1.51 | 1.22 | 0.739 |
| CGAACTAGGTCACCAGGACAGTGACGAGGTTGGA | 8.26 | 8.82 | 1.73 | 1.63 | 1.66 | -0.0254 | 2.69 | 0.339 | 4.38 | 3.61 | 4.59 | 5.52 | 1.22 | 3.43 | 3.55 | 1.99 | 0.698 |
| CGGACTAGGTCACCAGGACAGTGAAGAGGTTGGA | 7.92 | 8.27 | 0.234 | 1.95 | 1.24 | -0.197 | 2.09 | -0.221 | 4.15 | 3.18 | 4.13 | 5.61 | 1 | 3.39 | 3.14 | 2.14 | 0.337 |
| CGTACTAGGTCACCAGGACAGTGAAGAGGTTGGA | 7.9 | 8.08 | 4.96 | 3.11 | 1.53 | 0.369 | 2.86 | 0.557 | 4.19 | 3.24 | 4.42 | 5.34 | 1.55 | 3.04 | 3.22 | 1.88 | 0.631 |
| CGAACTAGGTCACCAGGACACTGAAGAGGTTGGA | 8.03 | 8.93 | 1.04 | 1.58 | 2.02 | 0.353 | 2.73 | 0.625 | 4.22 | 3.48 | 4.62 | 5.4 | 1.56 | 3.65 | 3.83 | 2.39 | 0.607 |
| ATATGGAGGTTAGGGTCATTCAGAAAGTAGGGAA | 2.21 | 3.8 | 1.73 | 2.92 | 4.32 | 2.35 | 4.55 | 2.05 | 3.93 | 3.98 | 4.17 | 2.98 | 2.42 | 5.24 | 4.27 | 3.55 | 3.4 |
| ATATGTAGGTTACGGTCATTCAGAAAGTAGGGAA | 7.69 | 8.18 | 1.83 | 2.04 | 0.971 | 0.516 | 1.47 | 0.836 | 2.89 | 2.42 | 2.34 | 2.47 | 0.852 | 1.64 | 2.08 | 0.831 | 0.93 |
| CGAACTAGGTCACCAGGACAGTGGAGAGGTTGGA | 8.2 | 8.98 | 4.11 | 2.37 | 1.37 | -0.106 | 2.81 | 0.103 | 4.39 | 3.32 | 4.53 | 5.51 | 1.04 | 3.27 | 3.34 | 1.78 | 0.74 |
